# Source: PubChem (National Center for Advancing Translational Sciences (NCATS))
# The full list was thinned out, with hits kept by preference.
# TbPYK inhibitor = qHTS of Trypanosoma Brucei Inhibitors; TbPYK enzyme, Kinase-Glo Plus ATP luminescence, 45 min; Potency, µM (titrated, usually from 76.8 µM), without a hit: top-dose activity, negative = inhibition, most hits filed as inhibitors; 0.12% of 410,000 active; AID 624173, 2012; also: potency is read from the fitted curve at half-maximal effect; % is scaled to controls: 0 for no effect and ±100 for the full control effect; nearly all actives have a fitted effect of over 50% in size
#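 In this concentration-response screen, enzyme-free wells defined baseline while DMSO plates tracked drift. Each reaction combined TbPYK, substrate, compound and 130 uM ADP for 45 min at room temperature. Kinase-Glo Plus luminescence gave the signal.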
# Shiga toxin inh = A qHTS for Small Molecule Inhibitors of Shiga Toxin | AID 2315, 2010 | 9.2% of 290,000 active | Vero cells, Shiga toxin protein synthesis inhibition reporter | inhibition, % at 38.7 µM; in the data active = inhibition mostly above about 28%, no sharp cut-off; inactive = mostly below about 43%; also: 0% is about no effect
# RE007 growth inh = qHTS Assay for Inhibitors of the HIV-1 protein Vpr; S. pombe RE007 Vpr strain, BacTiter-Glo ATP luminescence, 24 h; Potency, µM (highest dose often 92.2 µM), for inactives: top-dose activity change, negative = less growth, most hits filed as inhibitors; 0.21% of 360,000 active; active = well fitted falling curve with a large enough effect; inconclusive = small, poorly fitted or top-dose-only effect; inactive = no such curve, though single readings can be large or run the other way; also: potency is read from the fitted curve at half-maximal effect; % is scaled to controls: 0 for no effect and ±100 for the full control effect; nearly all actives have a fitted effect of over 50% in size
#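 Fission yeast strain RE007, carrying one chromosomally integrated HIV-1 vpr copy, was seeded at OD 0.01 in PMG+AL medium with 23 nL pinned compound. After 24 h at 30 °C and 99% humidity, viability was read by BacTiter-Glo luminescence.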
# LmPK inhibitor = qHTS Assay for Inhibitors of Leishmania Mexicana Pyruvate Kinase (LmPK); Q27686; purified LmPK, Kinase-Glo ATP luminescence, 1 h; Potency, µM (series often up to 57.5 µM), without a hit: at the highest dose activity change, negative = inhibition, actives largely listed as inhibitors; 0.37% of 290,000 active; AID 1721, 2009; also: potency is read from the fitted curve at half-maximal effect; % is scaled to controls: 0 for no effect and ±100 for the full control effect
#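 Kinase-Glo luminescence read after 1 h RT reaction of 0.1 nM LmPK with 0.5 mM PEP and 0.1 mM ADP. Activity scaled between uninhibited and enzyme-free controls.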
# Giardia FBPA inh = qHTS Assay for Inhibitors of Fructose-1,6-bisphosphate Aldolase from Giardia Lamblia | purified Giardia FBPA | Potency, µM (top dose mostly 59.6 µM), for the others: top-dose activity, negative = inhibition, actives largely listed as inhibitors | 0.71% of 290,000 active | AID 2451, 2010; also: potency is read from the fitted curve at half-maximal effect; % is scaled to controls: 0 for no effect and ±100 for the full control effect; nearly all actives have a fitted effect of over 55% in size
# Target sequence (A8B2U2 whole entry, looked up): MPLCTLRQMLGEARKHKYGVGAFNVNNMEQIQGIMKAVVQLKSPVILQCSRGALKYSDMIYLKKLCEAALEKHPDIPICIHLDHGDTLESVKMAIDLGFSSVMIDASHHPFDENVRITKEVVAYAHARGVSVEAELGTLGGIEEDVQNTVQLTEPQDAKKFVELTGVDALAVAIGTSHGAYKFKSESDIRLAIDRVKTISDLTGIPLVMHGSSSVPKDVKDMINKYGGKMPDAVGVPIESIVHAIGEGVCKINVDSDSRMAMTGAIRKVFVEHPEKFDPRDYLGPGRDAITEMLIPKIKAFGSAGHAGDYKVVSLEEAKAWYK
#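 Giardia FBPA (40 nM reagent) was preincubated 10 min at RT with compound (up to 57.5 uM final), then substrate plus GAPDH/TPI/NAD/arsenate coupling system with diaphorase/resazurin was added; resorufin fluorescence (525/598 nm) was read after 20 min.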
# Cycloheximide cs = Cycloheximide Counterscreen for Small Molecule Inhibitors of Shiga Toxin | cell reporter, cycloheximide protein synthesis inhibition counterscreen | max response, % | 12% of 300,000 active | AID 2314, 2010; in the data active = max response mostly above about 13%, no sharp cut-off; inactive = mostly below about 14%; also: read at 38.3 µM for the half of the compounds with a filed dose; 0% is about no effect
# * marks the source's active call; other numbers are inactive results; ? = inconclusive; · = no result given; [ ] = remark or other dose. Unless noted, calls follow the shape of the dose curve; as a rule, active = well fitted curve in the direction sought with a large enough effect; inconclusive = small, poorly fitted or top-dose-only effect, or another doubt; inactive = no such curve, though single readings can be large; an effect the other way counts as inactive or inconclusive.
SMILES,TbPYK inhibitor,Shiga toxin inh,RE007 growth inh,LmPK inhibitor,Giardia FBPA inh,Cycloheximide cs
Cc1cccc(NC(=S)NC(=O)c2ccco2)c1C,-7.9%,14.4,-23.0%,-2.8%,·,31.6
O=C(NCCCN1CCOCC1)c1cc(-c2cccs2)on1,2.1%,160.3*,7.5%,2.9%,11.1%,41.8*
COc1ccc(C2C=C3CNS(=O)(=O)C3CC2OC(=O)c2cccc(C)c2)cc1 (configuration not stated),·,-7.6,·,·,-0.2%,-6.2
O=C(CN(c1ccc(F)cc1)S(=O)(=O)c1ccc2c(c1)OCCO2)Nc1ccc2c(c1)OCO2,3.8%,5.2,-9.1%,0.6%,-1.0%,1.6
C=C1C[C@]2(O)[C@@]3(C)CCC(=O)C(C)(C)C3=C(O)C(=O)[C@@]2(C)[C@@H]2C(=O)O[C@@](C)(C(=O)OC)C(=O)[C@@]12C,-7.1%,63.9*,13.3%,8.1%,-3.4%,25.6*
CCc1nnc(NC(=O)c2cc3ccccc3oc2=O)s1,-6.2%,-2.7,?,-1.2%,0.7%,10.7*
O=C(Nc1nc2c(s1)CN(Cc1ccccc1)CC2)C1CCC1,3.4%,74.2*,-8.8%,-0.2%,-7.8%,31.1*
COc1cccc(-c2cc(C(=O)NC3CCCCC3)no2)c1,0.7%,80.6*,-8.9%,-4.9%,9.9%,19.7
COc1ccccc1-c1cnc(C(O)c2cccc(F)c2)[nH]1 (configuration not stated),2.6%,·,-16.1%[18.4 µM],·,·,·
O=C(Nc1ccncc1)Nc1ccccc1Cl,3.3%,49.3*,6.9%,0.3%,·,24.3*
O=C(COC(=O)c1cc2ccccc2o1)c1ccccc1,-5.9%,117.1*,-13.5%,0.4%,-0.2%,39.0*
Cc1cc(C(=O)NCCC2=CCCCC2)c(C)o1,-8.4%,117.2*,3.7%,-2.0%,-12.5%,38.9*
CCOC(=O)CC(=O)CSc1nc2cc(C)ccc2cc1C,1.0%,25.2,-15.2%,5.3%,9.0%,5.4
C/C(=N\NC(=O)c1ccc(NS(=O)(=O)c2cccs2)cc1)c1ccncc1,1.3%,12.0,11.8%,0.8%,5.8%,2.1
O=[N+]([O-])c1nn(-c2ccc3c(c2)OCCO3)n(O)c1=NCCCO,2.1%,48.4*,-22.9%,-2.6%,-1.3%,17.6*
Cc1nn(C)c(C(=O)N/N=C/c2ccc(-c3ccccc3)cc2)c1Cl,1.9%,-31.4,-11.0%,1.5%,·,-3.1
CCCCCCSc1ncc(C#N)c(N)n1,-4.3%,36.7*,-15.6%,-1.6%,5.3%,29.0*
COc1ccc(Cl)c2c1[nH]c1nc(SCc3cccnc3)nnc12,0.6%,20.7,-19.3%,8.1%,1.1%,9.7
CCCCCc1ccc(CC(=O)N2CCOCC2)cc1,-5.3%,16.7,13.5%,-1.2%,-3.1%,5.8
O=C(OCC(=O)N1CCc2ccccc21)c1c2c(nc3ccccc13)CCCC2,-8.0%,62.5*,-16.0%,6.4%,-2.3%,33.6*
Cc1ccc(Cl)cc1NC(=S)N(CCCN1CCOCC1)Cc1ccco1,-3.2%,-8.1,0.5%,1.5%,0.7%,5.6
COc1ccc(-c2ccc(SCC(=O)NC3CCCCC3)nn2)cc1OC,-0.6%,64.7*,-14.5%,-6.0%,9.7%,36.6*
C/C(=N/OC(=O)CC(C)C)c1cc(-c2ccc(Cl)cc2)no1,6.7%,124.3*,2.6%,0.8%,3.4%,15.2
